MazF activator: increases E. coli MazEF RNase cleavage of RNA. P0AE70. FAM/BHQ RNA-DNA oligo cleavage fluorescence, 5 h. activation, % at 20 µM. 0.32% of 350,000 active. AID 504720; in the data active means activation above about 50%
BoNT-A LC inh2: blocks Botulinum neurotoxin A light chain protease; multiplex microsphere protease substrate cleavage, flow cytometry; inhibition, % at 10 µM; 0.17% of 360,000 active; AID 588499; further: plate controls were buffer without enzyme for full effect and enzyme alone for no effect
Anthrax LF inh2: inhibitors of Bacillus anthracis lethal factor protease | P15917 | multiplex microsphere protease cleavage assay, LF | inhibition, % at 10 µM | 0.12% of 360,000 active; further: plate controls were buffer without enzyme for full effect and enzyme alone for no effect
Bead autofluor: flagged as autofluorescent in microsphere protease counterscreen; compound autofluorescence counterscreen, microsphere flow cytometry; hits give high values; 3.1% of 360,000 active; fluorescence intensity (concentration not given with the values); AID 624483; in the data active means fluorescence intensity above about 16000; inconclusive means no clear call, values can overlap the other calls
PfHsp40 rescue: compounds rescuing yeast from Plasmodium falciparum HSP40 toxicity; AID 504582; S. cerevisiae expressing PfHsp40, growth rescue, ATP luminescence; growth rescue, % at 12.5 µM; 0.68% of 340,000 active; in the data active means growth rescue above about 28%, passing the limit was not always enough; inconclusive means no clear call, values can overlap the other calls;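 further: yeast W303a lacking pdr1 and pdr3 grown in galactose medium; growth measured after three days at 30 °C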
BoNT-F LC inh: blocks Botulinum neurotoxin F light chain protease | Multiplex microsphere protease cleavage assay, flow cytometry | inhibition, % at 10 µM | 0.22% of 360,000 active | AID 588497; in the data active means inhibition above about 35%, passing the limit was not always enough; inconclusive means no clear call, values can overlap the other calls; further: plate controls were buffer without enzyme for full effect and enzyme alone for no effect
* marks the source's active call; other numbers are inactive results. Rows were chosen to be rich in hits. Some 4.3% of all compounds tested hit in one or more screens of this group. Unless noted, no stated cut-off is given here; in the data, active means inhibition above about 30%; inconclusive means no clear call, values can overlap the other calls; inactive means below that.

For CCC(=O)N(CCC1(C(C)C)CCOC(C)(C)C1)Cc1ccco1 (stereo not drawn) the results were MazF activator 9, BoNT-A LC inh2 2, Anthrax LF inh2 -6, Bead autofluor 15431, PfHsp40 rescue -1 and BoNT-F LC inh 0.
`Clc1ccc(OCc2nc(-c3ccccn3)n[nH]2)cc1` gave MazF activator -20, BoNT-A LC inh2 0, Anthrax LF inh2 -2, Bead autofluor 19968*, PfHsp40 rescue 2 and BoNT-F LC inh -1.
For O=C(NCc1cccs1)c1nc2c(nnn2Cc2ccc(F)cc2)c(=O)[nH]1 the results were MazF activator -7, BoNT-A LC inh2 0, Anthrax LF inh2 -2, Bead autofluor 16259*, PfHsp40 rescue 0 and BoNT-F LC inh 0.
Screening Cc1ccc(C)c(NC(=O)c2ccc(N(C)S(C)(=O)=O)cc2)c1 returned MazF activator -3, BoNT-A LC inh2 4, Anthrax LF inh2 -11, Bead autofluor 20420*, PfHsp40 rescue -1 and BoNT-F LC inh 5.
For COCCNC(=O)CCn1nc(-c2ccc(C)cc2)ccc1=O the results were MazF activator 8, BoNT-A LC inh2 1, Anthrax LF inh2 0, Bead autofluor 3815, PfHsp40 rescue -2 and BoNT-F LC inh 8.
Screening CCCCCCCCNCCS(=O)(=O)NN1CCOCC1 returned MazF activator 1, BoNT-A LC inh2 -1, Anthrax LF inh2 -5, Bead autofluor 3165, PfHsp40 rescue -1 and BoNT-F LC inh -5.
For COn1c(SC(C)C)nc2ccccc2c1=O the results were MazF activator 4, BoNT-A LC inh2 0, Anthrax LF inh2 -6, Bead autofluor 4222, PfHsp40 rescue -1 and BoNT-F LC inh 7.
Screening Cc1cc(C)n2nc(SCC(=O)N3CCC4(CC3)OCCO4)nc2n1 returned MazF activator -1, BoNT-A LC inh2 2, Anthrax LF inh2 -8, Bead autofluor 19682*, PfHsp40 rescue -1 and BoNT-F LC inh 2.
For COc1ccc2nc(C)cc(SCC(=O)Nc3c(C)cc(C)cc3C)c2c1 the results were MazF activator -54, BoNT-A LC inh2 4, Anthrax LF inh2 0, Bead autofluor 18106*, PfHsp40 rescue 1 and BoNT-F LC inh 2.
`COc1ccc(C(=O)NN)cc1COc1ccc(Br)cc1` gave MazF activator -1, BoNT-A LC inh2 0, Anthrax LF inh2 0, Bead autofluor 19591*, PfHsp40 rescue -1 and BoNT-F LC inh -4.
`COc1ccccc1CN(C)C[C@H]1OCc2cnnn2CCCC(=O)N([C@@H](C)CO)C[C@@H]1C` gave MazF activator 2, BoNT-A LC inh2 0, Anthrax LF inh2 -2, Bead autofluor 4057 and BoNT-F LC inh -2.
O=C(NCc1ccc(F)cc1)c1noc2c1CCCC2 was read as MazF activator -11, BoNT-A LC inh2 2, Anthrax LF inh2 0, Bead autofluor 19451*, PfHsp40 rescue 0 and BoNT-F LC inh 1.
For O=C(O)C1(Nc2ccc(Cl)cc2)CCCC1 the results were MazF activator 12, BoNT-A LC inh2 0, Anthrax LF inh2 1, Bead autofluor 3982, PfHsp40 rescue 0 and BoNT-F LC inh -10.
`COc1cc2c(cc1OC)CN(CC(=O)Nc1ccc(C)cc1)CC2` gave MazF activator -3, BoNT-A LC inh2 0, Anthrax LF inh2 -2, Bead autofluor 20583*, PfHsp40 rescue 0 and BoNT-F LC inh -2.
COc1ccc(NC(=O)c2ccc(-c3c(C)noc3C)c3ccoc23)cc1 was read as BoNT-A LC inh2 -1, Anthrax LF inh2 -9, Bead autofluor 3855 and BoNT-F LC inh -8.
For N/C(=N\OC(=O)c1ccc(Cl)cc1)c1ccccn1 the results were MazF activator -5, BoNT-A LC inh2 inconclusive, Anthrax LF inh2 0, Bead autofluor 21717*, PfHsp40 rescue -3 and BoNT-F LC inh 8.
`O=C(NCC1CCCO1)c1cc2nc(-c3ccco3)cc(C(F)(F)Cl)n2n1` (stereo not drawn) gave MazF activator 6, BoNT-A LC inh2 -2, Anthrax LF inh2 2, Bead autofluor 4509, PfHsp40 rescue 0 and BoNT-F LC inh -2.
